Screens (PubChem)
HTR5A ag ctr: HTR5A agonism, opioid heterodimer counter-screen; P47898; HTR5A agonist assay, luminescence, cell-based; activation, % at 9.3 µM; 0.61% of 340,000 active; AID 504692; in the data active means activation mostly above about 9.5%, no sharp cut-off; inactive means mostly below about 7.6%;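 further: 0% = cells with vehicle only and 100% = reference agonist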
Target sequence (P47898 whole entry, looked up): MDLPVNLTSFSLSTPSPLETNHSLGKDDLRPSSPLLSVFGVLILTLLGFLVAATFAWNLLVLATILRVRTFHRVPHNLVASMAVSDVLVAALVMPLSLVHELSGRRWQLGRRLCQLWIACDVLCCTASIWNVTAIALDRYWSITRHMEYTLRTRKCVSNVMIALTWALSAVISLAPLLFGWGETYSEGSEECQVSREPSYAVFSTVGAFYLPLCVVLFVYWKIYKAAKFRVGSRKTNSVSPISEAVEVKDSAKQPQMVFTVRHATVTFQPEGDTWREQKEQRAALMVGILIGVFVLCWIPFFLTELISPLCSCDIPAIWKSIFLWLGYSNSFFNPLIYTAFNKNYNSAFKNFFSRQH
MOR-DOR inv ag: inverse agonists of human mu-delta opioid receptor heterodimerization; P35372+P41143; cell-based MOR-DOR heterodimer luminescence, inverse agonism; inhibition, % at 9.3 µM; 0.21% of 340,000 active; AID 504357; in the data active means inhibition above about 22%, passing the limit was not always enough;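 further: 0% = cells with DMSO and 100% = wells without cells with DMSO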
HTR5A inv ag: counter-screen for OPRM1-OPRD1 inverse agonists: human HTR5A inverse agonism; AID 504634; inhibition, % at 9.3 µM; HTR5A cell line, luminescence; 0.083% of 340,000 active; P47898; in the data active means inhibition mostly above about 23%, no sharp cut-off; inactive means mostly below about 18%;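 further: 0% = cells with DMSO and 100% = no-cell wells with DMSO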
MOR-DOR ag: OPRM1-OPRD1 heterodimerization agonism; cells, luminescence; 0.3% of 340,000 active; activation, % at 9.3 µM; in the data active means activation above about 18%;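 further: 0% = vehicle-treated cells and 100% = reference agonist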
The depositor's hits bear a star. Compounds with a hit are over-represented: about 1.1% of the library has one in this group of screens.

SMILES	HTR5A ag ctr	MOR-DOR inv ag	HTR5A inv ag	MOR-DOR ag
COc1ccc2c(c1)CCC1C2CCC2(C)C(O)C(=O)CC12 (stereo not drawn)	3	-3	-10	1
CCCCCn1nc(C)c(/C=N/NC(=O)c2ccoc2C)c1C	6	9	-21	-2
CC(C)(C)C(=O)N1CCC[C@H]1C(O)(c1ccccc1)c1ccccc1	-2	13	-4	-2
CN(C)/C=C/c1oc2ccc(O)cc2c1[N+](=O)[O-]	-11	41*	30*	-8
Cc1cc(Nc2nc3ccccc3nc2Cl)n(-c2ccc([N+](=O)[O-])cc2)n1	-8	8	38*	-1
Cc1ccc([C@@H]2[C@@H]3C(=O)N(C)C(=O)[C@@H]3[C@@H]3C(=O)Nc4ccccc4C(=O)N23)cc1	6	4	-18	-1
CC1(C)CC(=O)c2cc3c(N)c(C(=O)NCc4ccccc4)sc3nc2C1	11*	-3	-39	1
COc1ccccc1NC(=S)N(Cc1ccccc1)Cc1cccs1	9.3*	-2	12	0
O=C(Nc1cccc(S(=O)(=O)N2CCCCC2)c1)c1ccc(S(=O)(=O)C(F)F)cc1	12*	-1	-4	0
CC(C)c1ccc(CNC(=O)C(=O)NCC2CCCO2)cc1 (stereo not drawn)	2	18	-5	-3
Cc1onc(-c2ccccc2)c1C(=O)NNC(=S)NC(=O)/C=C/c1ccccc1	-10	20	25	-4
CSc1ccccc1NC(=O)c1cc(-c2cccnc2)nc2ccc(Br)cc12	13*	-1	-33	0
Cc1cc(NC(=O)c2cc(-c3ccccn3)nc3ccc(Br)cc23)no1	1	9	-3	-2
CCn1c(SCC(=O)Nc2cc(C)on2)nc2sc3c(c2c1=O)CCCC3	21*	-151	-28	26*
O=C(c1ccccc1Cl)N1CCC(N2CCC(C(=O)N3CCCC3)CC2)CC1	13*	3	-14	-1
Cc1cc(C)c(OCCNCc2ccccc2)c(C)c1	-2	-7	6	2
CCOC(=O)Nc1sc(C)c(C)c1C(=O)OCC	13*	-35	-7	7
CCN(CC)CCCNc1oc(-c2ccccc2[N+](=O)[O-])nc1C#N	5	7	18	-1
COc1ccc(Br)c(OC)c1C(=O)NC(=O)Nc1nc(C)cc(C)n1	0	10	-39	-2
Cc1nn(C(=O)c2ccco2)c(C)c1Sc1ccccc1	11*	-4	10	1
COc1cccc(/C=C(/C(=O)OCC(=O)NCC2CCCO2)c2ccccc2)c1 (stereo not drawn)	11*	-29	-27	4
Cc1nc2sc(C(=O)OC(C)C)c(N)c2c(C)c1C	8.8*	-1	-25	0
COc1ccc(N=C2C(=O)N3CCCc4cccc2c43)cc1	4	22	27	-5
COc1ccccc1C(c1nnnn1C(C)(C)C)N1CCCc2ccccc21 (stereo not drawn)	13*	-6	-26	1
COc1ccc(N(CC(=O)NCCSc2ccccn2)S(=O)(=O)c2ccc(C)cc2)cc1OC	14*	14	-9	-3
SMILES	HTR5A ag ctr	MOR-DOR inv ag	HTR5A inv ag	MOR-DOR ag
Cc1ccc2nc(-c3ccccc3)cc(C(=O)Nc3cccnc3)c2c1	13*	-30	-27	8
COC(=O)c1cccc(C23CC4(C2)[C@H](CN(Cc2ccc(-c5ccccc5)cc2)[C@@H]4c2ccccc2)C3c2ccc(Cl)nc2)c1 (stereo partly drawn)	1	19	-4	-3
CN(CC(=O)Nc1ccccc1Cl)C1CCS(=O)(=O)C1 (stereo not drawn)	7	10	-18	-2
O=C(c1ccc(OC2CCN(CCc3ccccc3)CC2)cc1)N1CCC[C@H]1CO	13	-4	-4	1
CC1=C(C(=O)N2CCOCC2)C(c2ccc(OC(F)F)cc2)NC(=S)N1c1ccccc1 (stereo not drawn)	-1	15	10	-3
CCn1c(N2CCN(S(=O)(=O)c3ccccc3C(F)(F)F)CC2)nc2ccccc21	13*	-12	-62	2
N#Cc1c(C(F)(F)F)cc(-c2ccccc2)[nH]c1=O	0	8	1	-1
Cc1ccc(N(CC(=O)N=Nc2c(O)[nH]c3ccccc23)S(C)(=O)=O)c(C)c1	2	15	2	-3
CN(C)c1nc(C(=O)Nc2ccccc2)nc(N(C)C)n1	2	5	-1	-1
O=C(c1ccc2c(c1)OCO2)C1CCCN(Cc2ccccc2OC(F)F)C1 (stereo not drawn)	13*	-45	-3	8
Cc1nnc(-c2ccccc2)nc1N(C)C	11*	8	10	-2
O=C(N/N=C/c1c[nH]c2ccccc12)c1cc(-c2ccc(-c3ccccc3)cc2)n[nH]1	12*	-19	-21	4
COc1cccc(CN(C(=O)c2ccco2)C2CCS(=O)(=O)C2)c1 (stereo not drawn)	13*	8	-36	-2
